Source: PubChem
HP1b binding inh: blocks HP1-beta chromodomain binding to methylated histone tails | P83916 | AlphaScreen HP1-beta / biotin-H3K9me3 peptide binding | Potency, µM (titrated, usually from 114 µM), most hits filed as inhibitors | hit rate 0.56% among 390,000; note: nearly all actives have a fitted effect of over 70% in size
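AlphaScreen: HP1-beta (50 nM) preformed 30 min with biotin-H3(1-18)K9me3 peptide (50 nM) in PBS pH 7.4, 0.01% Tween-20. Compound added for 30 min at RT, then streptavidin donor/nickel chelate acceptor beads (10 ug/mL) for 30 min.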
JMJD2A Tudor inh: JMJD2A Tudor domain (human) inhibition; hit rate 4.4% among 390,000; AlphaScreen JMJD2A-Tudor / H3K4me3 peptide binding; O75164; Potency, µM (series often up to 114 µM), usual class: inhibitors; note: nearly all actives have a fitted effect of over 50% in size
L3MBTL1 inh: L3MBTL1 (human) inhibition; Q9Y468; AlphaScreen L3MBTL1–H3K9me1 peptide binding; Potency, µM (highest dose often 57.1 µM), most hits filed as inhibitors; hit rate 0.66% among 230,000; note: nearly all actives have a fitted effect of over 60% in size
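L3MBTL1 (50 nM) pre-complexed 30 min with biotinylated H3(1-15)K9me1 peptide (75 nM), then compounds added for 30 min at room temperature; AlphaScreen streptavidin donor/nickel chelate acceptor beads (10 ug/mL final) read after 30 min dark incubation.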
G9a block: G9a (human) methyltransferase inhibition. Q96KQ7. G9a H3K9 monomethylation, AlphaScreen, 2 h. Potency, µM (doses to about 102 µM), actives largely listed as inhibitors. hit rate 8.8% among 350,000. AID 504332; note: nearly all actives have a fitted effect of over 75% in size
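G9a (20 nM) preincubated 15 min RT with compounds, then 500 nM biotinylated H3K9 peptide and 20 uM SAM added; 2 h RT reaction. Monomethyl-H3K9 product detected by AlphaScreen with anti-H3K9me1 antibody, streptavidin donor and anti-rabbit IgG acceptor beads.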
PI5P4K alpha inh: inhibitors of human PI5P4K alpha; P48426; PI5P4Kalpha enzyme, ADP-Glo luminescence, 60 min; hits give low values; max response, %; hit rate 1.2% among 330,000; AID 652105; active = max response of -50% or lower; inconclusive = between -30% and -50%; inactive = -30% or higher; note: value at the top dose of about 77 µM
Target sequence (P48426 whole entry, looked up): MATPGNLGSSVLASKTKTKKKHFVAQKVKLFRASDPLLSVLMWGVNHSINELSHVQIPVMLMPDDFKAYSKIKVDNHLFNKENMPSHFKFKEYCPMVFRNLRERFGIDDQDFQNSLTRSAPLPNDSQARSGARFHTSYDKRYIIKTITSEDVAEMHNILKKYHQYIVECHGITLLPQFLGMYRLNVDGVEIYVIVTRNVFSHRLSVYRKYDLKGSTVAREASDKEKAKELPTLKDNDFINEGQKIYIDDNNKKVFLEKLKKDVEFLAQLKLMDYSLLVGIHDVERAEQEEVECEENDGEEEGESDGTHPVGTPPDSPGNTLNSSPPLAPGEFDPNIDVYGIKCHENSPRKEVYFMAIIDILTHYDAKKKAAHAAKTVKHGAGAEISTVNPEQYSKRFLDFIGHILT
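Human PI5P4Kalpha with substrate in 0.038 M HEPES pH 7.4, 0.28 mM EGTA, 0.1% CHAPS, 5% DMSO; reaction started with 5 microM ATP (final), 60 min at room temperature. ADP formed read by ADP-Glo luminescence.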
BAZ2B block: BAZ2B (human) inhibition | AID 504333 | Potency, µM (highest dose often 114 µM), most hits filed as inhibitors | hit rate 4.4% among 360,000 | AlphaScreen BAZ2B-H3K14Ac peptide displacement | Q9UIF8; note: nearly all actives have a fitted effect of over 60% in size
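In this displacement format the biotinylated H3(5-23) peptide acetylated at Lys14 serves as ligand at 50 nM, with BAZ2B at 50 nM in PBS pH 7.4 containing 0.01% Tween-20. Donor and acceptor beads are 10 ug/mL final.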
Large screens that a line does not name were inactive. A selection: hits, their analogues and other compounds. The true share with any hit is near 11%. Unless noted, calls come from the whole dose curve; as a rule, active = well fitted inhibition curve with a large enough effect; inconclusive = small, poorly fitted or top-dose-only effect; inactive = no such curve, though single readings can be large or run the other way.

Fc1ccc(-n2[nH]nnc2=S)cc1N1CCCC1	HP1b binding inh inconclusive, JMJD2A Tudor inh 79µM, G9a block inconclusive, BAZ2B block inconclusive (no result: PI5P4K alpha inh)
COc1ccc(NC2CCCN(C(=O)C3(C)CCCCC3)C2)cc1 (centres undefined)	BAZ2B block 32µM (no result: L3MBTL1 inh, G9a block)
Cc1ccc(CCNC(=O)c2cc3ccccn3n2)cc1	none (no result: L3MBTL1 inh, PI5P4K alpha inh)
COc1ccc(OC)c(NC(=O)C2CCCCC2C(=O)O)c1 (centres undefined)	none
Cc1ccc(Sc2c(C)nn(C(=O)COc3ccccc3)c2C)cc1	none (no result: L3MBTL1 inh, PI5P4K alpha inh)
O=C(Cn1cnc([N+](=O)[O-])c1)NCCc1ccccc1	G9a block 28.2µM
COCCCN=C1NN=C(c2cc(C)n(-c3ccccc3)c2C)CS1	G9a block 71µM, BAZ2B block inconclusive
CCOc1cc(C(=O)Nc2ccc(C(=O)NCCN(CC)CC)cc2)ccc1OCC(=O)N1CCOCC1	G9a block 50.1µM
OC(CNCCc1ccc(Cl)cc1)COCc1ccco1 (centres undefined)	HP1b binding inh inconclusive, JMJD2A Tudor inh 7.1µM, G9a block 22µM, BAZ2B block inconclusive
CC1=C(c2ccc(C)c(C)c2)S(=O)(=O)N(Cc2ccc(C(=O)NCc3ccc(C)cc3)cc2)C1=O	none (no result: L3MBTL1 inh, PI5P4K alpha inh)
CC(C)(C)c1ccccc1OCCCCN1CCCC1	none (no result: L3MBTL1 inh)
COc1cc(/C=C2\C(=N)N3N=C(S(C)(=O)=O)SC3=NC2=O)ccc1OCCOc1ccc(C)cc1	HP1b binding inh inconclusive, G9a block inconclusive, PI5P4K alpha inh inconclusive (no result: L3MBTL1 inh)
O=c1cnnc(Nc2ccc(Nc3ccccc3)cc2)[nH]1	JMJD2A Tudor inh inconclusive, G9a block 40µM (no result: L3MBTL1 inh)
Cc1cc(C)c2c(N=NN(C)C)[nH]nc2n1	G9a block 45µM
O=C(Cc1ccccc1)Nc1sc2c(c1C(=O)Nc1ccccc1Cl)CCCC2	G9a block 7.1µM (no result: L3MBTL1 inh, PI5P4K alpha inh)
Cc1nc(SCc2ccc(Cl)c(Cl)c2)n[nH]1	none
CCOC(=O)C1CCN(C(=O)c2cccc(NS(=O)(=O)c3ccc(F)c(F)c3)c2)CC1	G9a block 50µM
Cc1noc(C)c1-c1nc(NCc2cccs2)c2ccccc2n1	none (no result: HP1b binding inh, JMJD2A Tudor inh, L3MBTL1 inh, PI5P4K alpha inh, BAZ2B block)
CC(=O)c1ccc(N2CCN(C(=O)Nc3cn(CC(C)C)c(=O)c4ccccc34)CC2)cc1	G9a block inconclusive (no result: L3MBTL1 inh, PI5P4K alpha inh)
Cc1nc2ccccc2n1Cc1n[nH]c(=S)n1-c1ccc(Cl)cc1	G9a block inconclusive
Oc1ccccc1/C=N/NC(=S)NC1CC2C=CC1C2 (centres undefined)	JMJD2A Tudor inh 45µM, L3MBTL1 inh inconclusive, G9a block inconclusive, BAZ2B block 28µM
O=C(/C=C/c1ccccc1)Nc1sc2c(c1C(=O)O)CCC2	G9a block 50.1µM, PI5P4K alpha inh inconclusive
N/C(Cc1ccc([N+](=O)[O-])cc1)=N\OC(=O)c1ccc([N+](=O)[O-])cc1	HP1b binding inh inconclusive, JMJD2A Tudor inh inconclusive, G9a block 8.9µM, BAZ2B block inconclusive (no result: L3MBTL1 inh)
Cc1ccc(OCCOCCN2CCN(C)CC2)c(C(C)(C)C)c1	HP1b binding inh inconclusive, JMJD2A Tudor inh 5.6µM, G9a block 14µM, BAZ2B block 56µM
Cn1c(C(=O)NCC2CCCO2)cc2c(=O)n(C)c3ccccc3c21 (centres undefined)	G9a block inconclusive
C=CCOc1cccc(C2C(C(=O)c3cc4ccccc4o3)=C(O)C(=O)N2c2cc(C)on2)c1 (centres undefined)	JMJD2A Tudor inh inconclusive, G9a block 40µM (no result: L3MBTL1 inh)
Cc1ccccc1N1CC(C(=O)Nc2ccc(S(=O)(=O)NCC3CCCO3)cc2)CC1=O (centres undefined)	JMJD2A Tudor inh 89µM (no result: L3MBTL1 inh)
COc1ccc(-c2nc(CSCC(=O)N3CCc4ccccc4C3)c(C)o2)cc1OC	JMJD2A Tudor inh inconclusive, G9a block 35.5µM
COc1ccc(/C=C/C(=O)OCC(=O)N2CC(=O)Nc3ccccc32)cc1S(=O)(=O)N1CCOCC1	G9a block 56µM
Cc1ccc(C)c2[nH]c(=O)c(CN(Cc3ccco3)C(=S)NCC3CCCO3)cc12 (centres undefined)	G9a block 40µM, BAZ2B block inconclusive
COc1ccc(-c2csc(Nc3ccc(S(=O)(=O)Nc4cc(C)on4)cc3)n2)cc1	JMJD2A Tudor inh inconclusive, G9a block 44.7µM, BAZ2B block inconclusive
O=C(CSc1nnc(-c2ccccc2)c(-c2ccccc2)n1)Nc1ccccc1Cl	G9a block inconclusive, BAZ2B block inconclusive (no result: L3MBTL1 inh, PI5P4K alpha inh)
CCN(CC)CCN1C(=O)c2ccccc2NC1c1ccc(OC)c(COc2ccc(NC(C)=O)cc2)c1 (centres undefined)	none (no result: L3MBTL1 inh, G9a block, PI5P4K alpha inh, BAZ2B block)
